This note sets out measurements from PubChem BioAssay AID687026 (Broad Institute, 2013).

Results with a measured potency or affinity are listed apart. Activity calls are given as the source filed them. How the calls were made is not given here.

The nature of this assay: CEM21 cell cytotoxicity, dose response, cytotoxicity control, plate reader, dry powder (AID 687026). As to conditions: CEM21 cells cytotoxicity; series mostly up to 35 µM.
As for `Cc1noc(C)c1S(=O)(=O)Nc1cccc2c1O[C@H](CN(C)Cc1ccc(C(F)(F)F)cc1)[C@H](C)CN([C@H](C)CO)C2=O`, the molecule was called inactive.

For the molecule `Cc1noc(C)c1S(=O)(=O)Nc1cccc2c1O[C@@H](CN(C)Cc1ccc(C(F)(F)F)cc1)[C@H](C)CN([C@@H](C)CO)C2=O`, the call was inactive.

In the case of `CCCn1nc(C(=O)Nc2ccc3nc(N4CCOCC4)sc3c2)ccc1=O`, the outcome was inactive.

Regarding `CC(=O)Nc1ccc(NC(=O)CN(c2ccc(C34CC5CC(CC(C5)C3)C4)cc2)S(C)(=O)=O)cc1`, the molecule was called inactive.

Turning to `CC1(C)CC(NC(=O)C(=O)Nc2ccc(Cl)cc2)CC(C)(C)N1`, the molecule was classed as inactive.

`CCOc1ccc(S(=O)(=O)NCc2ccccn2)cc1`: the result was inactive.

`CO[C@@H]1CN(C)C(=O)c2ccc(NC(=O)Nc3cccc(F)c3)cc2OC[C@@H](C)N(C(=O)Nc2cccc(F)c2)C[C@H]1C`: the molecule was classed as inactive.

Turning to `Cc1noc(C)c1S(=O)(=O)Nc1cccc2c1O[C@@H](CN(C)Cc1ccc(C(F)(F)F)cc1)[C@H](C)CN([C@H](C)CO)C2=O`, the outcome was inactive.

As for `COc1ccccc1CCNCc1ccc(OC)c(OCc2ccccc2)c1`, the call was inactive.

In the case of `Cn1c(C(=O)N2CCN(c3nc4ccccc4s3)CC2)cc2sccc21`, the molecule was called inactive.

Consider `Cc1noc(C)c1S(=O)(=O)Nc1cccc2c1O[C@H](CN(C)Cc1ccc(C(F)(F)F)cc1)[C@@H](C)CN([C@@H](C)CO)C2=O`, for which the molecule was called inactive.

`Cc1noc(C)c1S(=O)(=O)Nc1cccc2c1O[C@H](CN(C)Cc1ccc(C(F)(F)F)cc1)[C@@H](C)CN([C@H](C)CO)C2=O`: the outcome was inactive.

For the molecule `CCCC#Cc1ccc2c(c1)O[C@@H](CN(C)S(=O)(=O)c1cccc(F)c1)[C@@H](C)CN([C@H](C)CO)S2(=O)=O`, the result was inactive.

Turning to `COc1ccc(S(=O)(=O)NCc2ccncc2)cc1OC`, the molecule was called inactive.

Regarding `CCOc1ccc(OCC)c(S(=O)(=O)NCc2ccncc2)c1`, the molecule was called inactive.

Take `O=S(=O)(NCc1ccncc1)c1ccc2c(c1)OCCO2`: the result was inactive.

For the molecule `CCOc1ccc(C)cc1S(=O)(=O)NCc1ccncc1`, the call was inactive.

In the case of `CCOc1ccc(S(=O)(=O)NCc2ccccc2)cc1`, the call was inactive.

On to `Cc1noc(C)c1S(=O)(=O)Nc1cccc2c1O[C@@H](CN(C)Cc1ccc(C(F)(F)F)cc1)[C@@H](C)CN([C@@H](C)CO)C2=O`, for which the molecule was classed as inactive.

Take `Cc1ccc(S(=O)(=O)N(C)C[C@@H]2Oc3ccc(NS(=O)(=O)c4c(C)noc4C)cc3CC(=O)N([C@H](C)CO)C[C@@H]2C)cc1`: the molecule was classed as inactive.

On to `Cc1noc(C)c1S(=O)(=O)N(C)C[C@@H]1Oc2ccc(NC(=O)Nc3ccccc3)cc2CC(=O)N([C@@H](C)CO)C[C@@H]1C`, for which the call was inactive.

As to `C[C@H]1CCCCO[C@@H](CN(C)Cc2ccncc2)[C@@H](C)CN([C@@H](C)CO)C(=O)c2cc(NC(=O)Nc3ccccc3)ccc2O1`, the call was inactive.
